Rows were chosen to be rich in hits. Some 11% of all compounds tested hit in one or more screens of this group.
PNC assembly inh: blocks assembly of the perinucleolar compartment | actives 3.1% (n = 140,000) | activity change (PNC), negative = inhibition, % at 10 µM | AID 2417 | PC3M PTB-GFP, PNC prevalence imaging, 16 h; stronger effect = lower value;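 active = readout at or below -70, meaning at least 70% loss of cells showing the perinucleolar compartment, a nuclear body marking cancer cells; inconclusive = readout between -30 and a set limit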
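Read-out is percentage of cells bearing a perinucleolar compartment, from automated 20x imaging of fixed, Hoechst-stained PC3M PTB-GFP cells. Cells were seeded 4 h, then exposed 16 h to compound (23 nl of library stock) in duplicate plates.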
ALDH1A1 block: ALDH1A1 (human) enzyme inhibition; P00352; Purified ALDH1A1, NADH fluorescence, propionaldehyde substrate; Potency, µM (series often up to 75.3 µM), hits mostly inhibitors; actives 7.3% (n = 220,000); AID 1030
Target sequence (P00352 whole entry, looked up): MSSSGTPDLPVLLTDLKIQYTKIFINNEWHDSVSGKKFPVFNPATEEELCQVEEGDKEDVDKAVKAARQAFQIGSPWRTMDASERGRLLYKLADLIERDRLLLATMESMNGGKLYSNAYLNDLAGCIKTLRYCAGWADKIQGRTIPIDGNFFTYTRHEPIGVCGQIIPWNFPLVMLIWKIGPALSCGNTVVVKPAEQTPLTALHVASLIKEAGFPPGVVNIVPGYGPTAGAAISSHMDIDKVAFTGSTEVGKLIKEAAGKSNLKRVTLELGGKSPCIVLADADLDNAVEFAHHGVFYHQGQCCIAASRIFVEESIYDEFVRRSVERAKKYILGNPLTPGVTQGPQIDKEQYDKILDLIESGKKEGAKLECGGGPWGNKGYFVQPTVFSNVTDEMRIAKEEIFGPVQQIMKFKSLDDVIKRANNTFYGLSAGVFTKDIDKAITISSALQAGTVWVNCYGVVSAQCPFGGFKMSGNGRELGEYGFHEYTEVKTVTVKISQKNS
HPGD block: inhibitors of human 15-hydroxyprostaglandin dehydrogenase (HPGD). P15428. purified HPGD, NADH fluorescence kinetic, PGE2 substrate. Potency, µM, hits mostly inhibitors. actives 4.3% (n = 150,000). AID 894
Target sequence (P15428 whole entry, looked up): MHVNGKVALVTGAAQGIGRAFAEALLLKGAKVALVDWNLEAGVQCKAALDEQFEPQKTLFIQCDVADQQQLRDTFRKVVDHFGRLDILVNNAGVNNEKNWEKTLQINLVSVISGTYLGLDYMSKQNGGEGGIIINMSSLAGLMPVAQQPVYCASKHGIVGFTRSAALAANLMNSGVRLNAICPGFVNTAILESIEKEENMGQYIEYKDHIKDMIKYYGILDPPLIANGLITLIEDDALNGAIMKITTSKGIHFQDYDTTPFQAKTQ
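20 nM HPGD preincubated 15 min at room temperature with compound in 50 mM Tris-HCl pH 8, 0.01% Tween 20. Started with 1 mM NAD+ and 30 uM prostaglandin E2; NADH fluorescence (360/450 nm) read 5 times over 30-s intervals, last minus first.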
Large screens that a line does not name were inactive; ! = a repeat was not active. Unless noted, calls come from the whole dose curve; as a rule, active = well fitted inhibition curve with a large enough effect (not every such curve was filed as active); inconclusive = small, poorly fitted or top-dose-only effect, or another doubt; inactive = no such curve, though single readings can be large or run the other way.

c1ccc(-c2nnc(OCC3CCCO3)c3ccccc23)cc1 (stereo not drawn)	none (no result: PNC assembly inh, HPGD block)
COc1ccc(NC2=C(C(C)=O)C(c3ccc(OC)cc3)C(C(C)=O)C(C)(O)C2)cc1 (stereo not drawn)	none (no result: PNC assembly inh, HPGD block)
C(=C\c1ccncc1)/c1ccccc1	none (no result: PNC assembly inh, HPGD block)
O=C1/C(=N/n2cnnc2)c2ccccc2N1Cc1ccccc1	ALDH1A1 block 0.089µM
COc1cccc(CN2C(=O)CCC2(C)C(=O)NC2CCCC2)c1 (stereo not drawn)	none
O=C(CCS(=O)(=O)c1cc(Br)cc2c1N(C(=O)C1CC1)CC2)NCc1ccco1	ALDH1A1 block 11.2µM
CCN(CC)C(=O)c1sc(NC(=O)c2ccc3c(c2)OCO3)c(C#N)c1C	PNC assembly inh inconclusive, ALDH1A1 block inconclusive, HPGD block 6.31µM
COCCCNC(=O)Cn1nnc(-c2ccc(NC(=O)c3ccccc3F)cc2)n1	none
c1ccc(COc2ccc(Nc3ncnc4nc[nH]c34)cc2)cc1	HPGD block 16µM
COc1ccc(N2CSC3=C(C#N)C(c4cc(OC)ccc4OC)CC(=O)N3C2)c(OC)c1 (stereo not drawn)	ALDH1A1 block 8.91µM, HPGD block 7.94µM
O=C(CSc1nnnn1C1CCCCC1)N1c2ccccc2Sc2ccccc21	ALDH1A1 block inconclusive
CCOC(=O)C1(Cc2ccccc2)CCN(Cc2ccc3cc(NC(C)=O)ccc3n2)CC1	none (no result: PNC assembly inh, HPGD block)
Cc1ccccc1C(=O)NCCCCc1ccccc1	HPGD block inconclusive
CSc1nc(C)c2c(n1)N(c1ccc(C(C)C)cc1)CC2	PNC assembly inh inconclusive
Cc1ccc(N(CC(=O)NCCSCc2ccco2)S(C)(=O)=O)cc1	ALDH1A1 block 8.9µM
CCOC(=O)c1[nH]c(C)c(C(=O)OCC)c1C	HPGD block inconclusive
O=C(Nc1cccc(C(F)(F)F)c1)c1ccccc1NC(=O)C1CCCCC1	none
CCCCNC(=O)/C(C#N)=C/c1cccnc1	PNC assembly inh -106, HPGD block inconclusive
O=C(O)Cn1ccnc1[N+](=O)[O-]	none (no result: PNC assembly inh)
Nc1ccc(-c2nc3ccccc3[nH]2)cc1	ALDH1A1 block inconclusive, HPGD block inconclusive
Cc1c(C(c2ccc([N+](=O)[O-])cc2)c2c(C)n(C)n(-c3ccccc3)c2=O)c(=O)n(-c2ccccc2)n1C	none
Cc1noc(C)c1-c1nc(NC2CC2)c2ccccc2n1	none (no result: PNC assembly inh, HPGD block)
O=C(c1ccc(-n2cccn2)cc1)N1CCc2c([nH]c3ccccc23)C1c1ccccn1 (stereo not drawn)	none (no result: PNC assembly inh, HPGD block)
OCC(O)C(O)C(O)CO (stereo not drawn)	none (no result: PNC assembly inh)
CCCCc1ccc(NC(=S)NCc2cccnc2)cc1	ALDH1A1 block inconclusive
CC(=O)Nc1cc(ON=C(C)C)cc([N+](=O)[O-])c1	none
CC(=O)Oc1ccc(Oc2ccc(-c3noc(C)n3)cc2)cc1	none
Nc1ccc2oc(-c3cccc4ccccc34)nc2c1	ALDH1A1 block inconclusive, HPGD block 22.4µM
CC1=C(C(=O)Nc2ccccc2C)C2(CCCCC2)C(C(N)=O)C(=S)N1 (stereo not drawn)	PNC assembly inh -85.4
CC(=O)C1=NN(c2ccccc2)C(c2ccc3c(c2)OCO3)N1c1ccc(N2CCOCC2)cc1 (stereo not drawn)	ALDH1A1 block inconclusive
Cc1cc(C)n(-c2ccc(C(=O)OCC(=O)c3ccc(Br)s3)cc2)n1	ALDH1A1 block 22µM
O=C1CCc2cc(OCCCCc3nnnn3C3CCCCC3)ccc2N1	PNC assembly inh inconclusive, ALDH1A1 block 25.1µM!
CSC(=NNC(=O)c1ccc(O)cc1)SC	HPGD block 15.8µM
CCn1c(SCC(=O)Nc2ccc3c(c2)OCCO3)nnc1-c1ccco1	ALDH1A1 block inconclusive
COc1ccc(C[C@@H]2CN3C(=NC[C@@H]3C)N2C[C@H](C)NC(=O)c2ccc(C)c(Br)c2)cc1	none (no result: PNC assembly inh, HPGD block)
COCC(=O)N1CCC2(CC1)CCN(C(c1ccccc1)c1ccccc1)CC2	none (no result: PNC assembly inh)
O=S(=O)(Cc1ccccc1)N1CCN(Cc2ccc3c(c2)OCO3)CC1	none
O=C(NCCOc1ccccc1)c1ccc2c(c1)OCO2	none
COc1ccc2c(CC(=O)Nc3cccc(S(=O)(=O)N4CCOCC4)c3)coc2c1	ALDH1A1 block inconclusive
Cc1ccc(S(=O)(=O)N(C#N)c2nc(C)cc(C)n2)cc1	none
CNS(=O)(=O)c1cccc(C(=O)OCC(=O)N2CCc3ccccc3C2)c1	none
CC1(C)CC(=O)C2=C(C1)N(c1ccc(F)cc1)C(=O)C2(NC(=O)c1ccccc1)C(F)(F)F (stereo not drawn)	none
CCOc1ccc(C(=O)c2ccc(OC)c(O)c2O)cc1	none (no result: PNC assembly inh)
C#CCNC(=O)C1=C[C@H](C)[C@@H](CCCO)[C@H](OCC)O1	none (no result: PNC assembly inh, HPGD block)
CC(OC(=O)c1ccco1)C(=O)NC1CCCCC1 (stereo not drawn)	HPGD block 14µM
CCCCOc1ccc(OCCCC)c2c1NC1(N2)C(=O)N(C(C)=O)c2ccccc21	none
O=C(NCc1ccco1)C12CN(Cc3ccccc3)CC1C(c1ccc([N+](=O)[O-])cc1)=NO2 (stereo not drawn)	ALDH1A1 block 4µM
O=C(N/C(=C\c1cccc([N+](=O)[O-])c1)C(=O)N1CCOCC1)c1ccc([N+](=O)[O-])cc1	none (no result: PNC assembly inh, HPGD block)
COc1ccc(C(=O)Nc2cccc(OC)c2)cc1	PNC assembly inh inconclusive, ALDH1A1 block inconclusive
CCCCCC1CC(CC(C)C(=O)Nc2nncs2)C(=O)O1 (stereo not drawn)	none
CC(CN(C)C)NC(=O)c1ccc(-n2c(=O)c(=O)[nH]c3ccccc32)cc1 (stereo not drawn)	none (no result: PNC assembly inh)
Cc1ccsc1/C=N/NC(=O)Cn1cnc2ccccc21	ALDH1A1 block inconclusive
N=C(N)c1ccc(N=Nc2c(O)ccc3c2[nH]c2ccccc23)cc1	none (no result: PNC assembly inh)
COc1ccc(N2CSC3=C(C#N)C(c4cccs4)CC(=O)N3C2)cc1 (stereo not drawn)	PNC assembly inh inconclusive, ALDH1A1 block 2µM, HPGD block 7.1µM
COc1ccc(C(c2c(C)[nH]n(C(N)=S)c2=O)C(C#N)C#N)cc1 (stereo not drawn)	PNC assembly inh inconclusive, ALDH1A1 block 13µM, HPGD block 32µM
COc1cc(OC)cc(C(=O)N2CCN(Cc3cccc(F)c3)CC2)c1	ALDH1A1 block inconclusive
COc1ccc(OC)c(C2Nc3nc4ccccc4n3C(C)=C2C(=O)Nc2ccc(C)cc2C)c1 (stereo not drawn)	PNC assembly inh inconclusive
Cc1ccc(S(=O)(=O)N2CCOCC2)cc1N/N=C(\C#N)c1nc2ccccc2[nH]1	PNC assembly inh inconclusive (no result: HPGD block)
COc1ccccc1CNC(=O)COC(=O)Cc1ccc(Cl)cc1	PNC assembly inh inconclusive
CCCc1nc2ccccc2c(=O)n1CC(=O)c1ccccc1	none (no result: PNC assembly inh, HPGD block)
O=C(Nc1nc2c(s1)CN(Cc1ccccc1)CC2)c1c(F)cccc1F	ALDH1A1 block 18.9µM (no result: PNC assembly inh, HPGD block)
N.N.N.N.N.N.N.N.N.N.N.N.N.N.O.O.[Cl-].[Cl-].[Cl-].[Cl-].[Cl-].[Cl-].[Ru].[Ru].[Ru]	none (no result: PNC assembly inh)
Cc1nn(-c2ccc(F)cc2)c(Cl)c1/C=C1\C(=O)Nc2ccccc21	none
O=C(Nc1cccn(Cc2c(F)cccc2Cl)c1=O)NC1CCCCC1	ALDH1A1 block 25µM (no result: PNC assembly inh, HPGD block)
CCOc1cc(N2CCOCC2)c(OCC)cc1NC(C)C(=O)N1CCN(CC)CC1 (stereo not drawn)	ALDH1A1 block 22.4µM (no result: PNC assembly inh, HPGD block)
O=C(N1CCOCC1)n1cnc2ccccc21	PNC assembly inh -100
CS(=O)(=O)N(Cc1ccccc1)c1ccc(C(=O)Nc2ccc3c(c2)OCO3)cc1	none
CC1(C)C=Cc2cc3ccc(=O)oc3cc2O1	ALDH1A1 block inconclusive (no result: PNC assembly inh)
NC(=O)c1ccccc1NC(=O)CS(=O)(=O)Cc1ccccc1	ALDH1A1 block inconclusive
CCOC(=O)Nc1sc(C)c(C)c1C(=O)OCC	none
CSc1nc2c(c(=O)[nH]c(=O)n2C)n1C/C=C(\C)Cl	ALDH1A1 block 25µM, HPGD block inconclusive
CN1CCN(C(=O)c2ccccc2-c2ccccc2C(=O)O)CC1	none

Bioassay records (PubChem)
